Test results taken from the supplement of paper PMC3342239.
Where a name gives a salt, the structure may show the parent alone.

These molecules were tested on Saccharomyces cerevisiae (assay: fraction of cells in G1 phase (DNA content, flow cytometry); higher = more cells with unreplicated DNA (G1 delay)). Details: temperature: 30 C; YPD; JTY2953 pdr5 snq2 (sensitized); drug added to: cultures diluted from stationary phase; 6-7 h.
How it was run: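 S. cerevisiae grown in YPD at 30°C was exposed to library drugs. In one setup, overnight sensitized JTY2953 cultures were diluted 1∶200, given a final 20 µg/ml and fixed after 6–7 h, while other runs dosed dividing JTY2953 with fixation 6 h later or BY4741 with fixation 4.33 h later. Cells were ethanol-fixed, stained with SYTOX Green and analysed by flow cytometry at 10,000 events. The G1 fraction is the area of the Dean-Jett-Fox G1 peak divided by the summed G1 and G2/M areas.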

SMILES	fraction of cells in G1 phase
O=c1[nH]c(=O)n([C@H]2C[C@H](O)[C@@H](CO)O2)cc1F [Floxuridine] (81.2358 µM)	0.514
COc1cc(NC(C)CCCN)c2ncccc2c1 (stereo not drawn) [Primaquine phosphate] (77.1146 µM)	0.461
CN1[C@@H](CC(=O)c2ccccc2)CCC[C@H]1C[C@H](O)c1ccccc1 [Lobeline] (59.2652 µM)	0.525
CO/N=C(\C(=O)N[C@@H]1C(=O)N2C(C(=O)O)=C(COC(C)=O)CS[C@H]12)c1csc(N)n1 [Cefotaxime acid] (43.9106 µM)	0.485
C[C@H]1C[C@@H]2[C@H]([C@@H](O)C[C@@]3(C)[C@H]2CC[C@]3(O)C(=O)CO)[C@@]2(C)C=CC(=O)C=C12 [Methylprednisolone] (53.4072 µM)	0.481
CCCN[C@H]1CCc2nc(N)sc2C1 [Pramipexole] (94.6382 µM)	0.48
COC(=O)C1=C(C)NC(C)=C(C(=O)OCCN(C)Cc2ccccc2)C1c1cccc([N+](=O)[O-])c1 (stereo not drawn) [Nicardipine] (38.7597 µM)	0.5
O=C(O)CCCc1ccccc1 [Sodium phenylbutyrate] (107.418 µM)	0.491
CC(=O)OCC(=O)[C@@]1(O)CC[C@H]2[C@@H]3CCC4=CC(=O)CC[C@]4(C)[C@H]3[C@@H](O)C[C@@]21C [Hydrocortisone 21-acetate] (49.4428 µM)	0.494
C[C@H]1c2cccc(O)c2C(O)=C2C(=O)[C@]3(O)C(O)=C(C(N)=O)C(=O)[C@@H](N(C)C)[C@@H]3[C@@H](O)[C@@H]21 [Doxycycline HCl] (44.9999 µM)	0.53
CN(C)CCC(c1ccc(Cl)cc1)c1ccccn1 (stereo not drawn) [Chlorpheniramine maleate] (72.7812 µM)	0.452
C/C=C/c1ccc(OC)cc1 [Anethole, trans-] (134.947 µM)	0.525
NC(=O)c1ncn([C@@H]2O[C@H](CO)[C@@H](O)[C@H]2O)n1 [Ribavirin] (81.8972 µM)	0.481
c1cnc(N2CCN(Cc3ccc4c(c3)OCO4)CC2)nc1 [Piribedil HCl] (67.0359 µM)	0.532
COc1ccc2c3c1O[C@H]1C[C@@H](O)C=C[C@@]31CCN(C)C2 [Galanthamine HBr] (69.5987 µM)	0.538
COc1ccc(Cl)cc1C(=O)NCCc1ccc(S(=O)(=O)NC(=O)NC2CCCCC2)cc1 [Glyburide] (40.4847 µM)	0.531
CN(C)CCCC1(c2ccc(F)cc2)OCc2cc(C#N)ccc21 (stereo not drawn) [Citalopram] (61.652 µM)	0.454
CCn1cc(C(=O)O)c(=O)c2cc(F)c(N3CCN(C)CC3)cc21 [Pefloxacine mesylate] (59.9942 µM)	0.465
COc1ccc2cc([C@H](C)C(=O)O)ccc2c1 [Naproxen] (86.8561 µM)	0.514

SMILES	fraction of cells in G1 phase
Nc1ccc(S(=O)(=O)Nc2ncccn2)cc1 [Sulfadiazine] (79.9102 µM)	0.521
CC(C)OC(=O)CCC/C=C\C[C@@H]1[C@@H](CC[C@@H](O)CCc2ccccc2)[C@H](O)C[C@@H]1O [Latanoprost] (46.2315 µM)	0.528
COc1cc2c3cc1Oc1cc(ccc1O)C[C@@H]1c4c(cc(OC)c(O)c4Oc4ccc(cc4)C[C@@H]3N(C)CC2)CC[N+]1(C)C [Tubocurarine Cl  (+)] (32.8004 µM)	0.464
CC(Oc1c(Cl)cccc1Cl)C1=NCCN1 (stereo not drawn) [Lofexidine] (77.1792 µM)	0.483
CC(=O)O[C@]1(C(C)=O)CC[C@H]2[C@@H]3C=C(Cl)C4=CC(=O)[C@@H]5C[C@@H]5[C@]4(C)[C@H]3CC[C@@]21C [Cyproterone acetate] (47.9675 µM)	0.597
CC#C[C@]1(O)CC[C@H]2[C@@H]3CCC4=CC(=O)CCC4=C3[C@@H](c3ccc(N(C)C)cc3)C[C@@]21C [Mifepristone] (46.5541 µM)	0.469
CC(C)NCC(O)COc1ccc(CCOCC2CC2)cc1 (stereo not drawn) [Betaxolol HCl] (65.054 µM)	0.525
Clc1ccc2nsnc2c1NC1=NCCN1 [Tizanidine HCl] (78.8287 µM)	0.504
CCOC(=O)C(C)(C)Oc1ccc(Cl)cc1 [Clofibrate] (82.4047 µM)	0.552
O=C(CCNNC(=O)c1ccncc1)NCc1ccccc1 [Nialamide] (67.0359 µM)	0.512
CC1(C)O[C@@H]2C[C@H]3[C@@H]4C[C@H](F)C5=CC(=O)C=C[C@]5(C)[C@@]4(F)[C@@H](O)C[C@]3(C)[C@]2(C(=O)CO)O1 [Fluocinolone acetonide] (44.1989 µM)	0.48
O=P(O)(O)C(O)(Cc1cccnc1)P(=O)(O)O [Risedronic acid] (70.6425 µM)	0.463
CC(=O)OCC[N+](C)(C)C [Acetylcholine Cl] (136.789 µM)	0.483
NC(=O)N1c2ccccc2C=Cc2ccccc21 [Carbamazepine] (84.6469 µM)	0.483
CCCSc1ccc2[nH]c(NC(=O)OC)nc2c1 [Albendazole] (75.3761 µM)	0.475
CN1CCCCC1CCN1c2ccccc2Sc2ccc([S+](C)[O-])cc21 (stereo not drawn) [Mesoridazine besylate] (51.7354 µM)	0.476
C[C@H]1O[C@@H](n2cc(F)c(=O)[nH]c2=O)[C@H](O)[C@@H]1O [Doxifluridine] (81.2358 µM)	0.479
COC(=O)c1ccccc1O [Methyl salicylate] (131.448 µM)	0.513
NS(=O)(=O)Cc1noc2ccccc12 [Zonisamide] (94.238 µM)	0.51
